Experimental data from PubChem BioAssay (Tox21).
The source made the active and inactive calls. Entries that show only a call come without a potency. Unless noted, the call rests on the fitted dose curve; in most records, active means well fitted curve in the direction sought with a large enough effect in the repeat runs; inconclusive means weak or mixed curves; inactive means no such curve, though single readings can be large; an effect the other way counts as inactive or inconclusive.

Key:
[1] = qHTS assay to identify small molecule antagonists of the thyroid receptor (TR) signaling pathway - cell viability counter screen (AID 743064); further: nearly all actives have a fitted effect of over 50% in size; further: potency means the concentration at half of the fitted maximal effect
Procedure, shortened: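 CellTiter-Fluor readout, 30 min at 37 °C/5% CO2, following 23.5 h incubation of GH3.TRE-Luc cells with test compound and 1 nM T3 (final).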

[2] = qHTS assay to identify small molecule antagonists of the thyroid receptor (TR) signaling pathway (AID 743065); further: nearly all actives have a fitted effect of over 55% in size; further: potency means the concentration at half of the fitted maximal effect
Procedure, shortened: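 GH3.TRE-Luc rat pituitary cells carrying two TR response elements driving luciferase were plated for 4 h, given compound plus 1 nM T3 (final), and incubated 23.5 h at 37 C. ONE-Glo luminescence measured reporter inhibition; CellTiter-Fluor fluorescence tracked cytotoxicity.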

[3] = test system: thyroid hormone receptor (rat, GH3 cells); test: qHTS assay to identify small molecule agonists of the thyroid receptor (TR) signaling pathway (AID 743066; calls by dose curve)
[4] = qHTS assay to identify small molecule antagonists of the estrogen receptor alpha (ER-alpha) signaling pathway - cell viability counter screen (AID 743074; calls by dose curve;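 further: HEK293 cells carrying ER-alpha-UAS-bla reporter stimulated with 17beta-estradiol; nearly all actives have a fitted effect of over 45% in size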)
[5] = qHTS assay to identify small molecule antagonists of the estrogen receptor alpha (ER-alpha) signaling pathway using the BG1 cell line - cell viability counter screen (AID 743081);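 further: compound given together with 17beta-estradiol as the ER stimulus; nearly all actives have a fitted effect of over 45% in size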; further: potency means the concentration at half of the fitted maximal effect
Aromatase (Homo sapiens) = Aromatase (Homo sapiens) (UniProt P11511); test: qHTS assay to identify aromatase inhibitors (AID 743083); further: nearly all actives have a fitted effect of over 55% in size; further: potency means the concentration at half of the fitted maximal effect
Aromatase (Homo sapiens), sequence (P11511 whole entry, looked up): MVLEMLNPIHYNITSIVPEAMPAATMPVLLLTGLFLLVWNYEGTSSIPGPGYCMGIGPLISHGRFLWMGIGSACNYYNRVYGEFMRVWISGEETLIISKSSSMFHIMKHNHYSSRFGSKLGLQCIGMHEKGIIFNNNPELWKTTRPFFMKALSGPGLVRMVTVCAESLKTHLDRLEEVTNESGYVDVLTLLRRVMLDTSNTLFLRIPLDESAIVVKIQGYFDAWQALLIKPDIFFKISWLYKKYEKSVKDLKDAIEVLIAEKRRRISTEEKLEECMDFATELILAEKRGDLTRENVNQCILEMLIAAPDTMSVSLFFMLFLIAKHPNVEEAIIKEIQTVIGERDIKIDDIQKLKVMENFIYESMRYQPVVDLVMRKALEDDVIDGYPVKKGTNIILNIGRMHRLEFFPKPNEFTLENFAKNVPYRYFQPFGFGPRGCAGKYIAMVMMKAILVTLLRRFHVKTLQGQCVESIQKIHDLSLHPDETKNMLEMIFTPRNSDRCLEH

[6] = target: Estrogen receptor (Homo sapiens) (UniProt P03372); test: qHTS assay to identify small molecule agonists of the estrogen receptor alpha (ER-alpha) signaling pathway (AID 743075; calls by dose curve;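 further: HEK293 GripTite cells with ER-alpha and UAS-driven beta-lactamase reporter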; further: potency means the concentration at half of the fitted maximal effect)
Estrogen receptor (Homo sapiens), sequence (P03372 whole entry, looked up): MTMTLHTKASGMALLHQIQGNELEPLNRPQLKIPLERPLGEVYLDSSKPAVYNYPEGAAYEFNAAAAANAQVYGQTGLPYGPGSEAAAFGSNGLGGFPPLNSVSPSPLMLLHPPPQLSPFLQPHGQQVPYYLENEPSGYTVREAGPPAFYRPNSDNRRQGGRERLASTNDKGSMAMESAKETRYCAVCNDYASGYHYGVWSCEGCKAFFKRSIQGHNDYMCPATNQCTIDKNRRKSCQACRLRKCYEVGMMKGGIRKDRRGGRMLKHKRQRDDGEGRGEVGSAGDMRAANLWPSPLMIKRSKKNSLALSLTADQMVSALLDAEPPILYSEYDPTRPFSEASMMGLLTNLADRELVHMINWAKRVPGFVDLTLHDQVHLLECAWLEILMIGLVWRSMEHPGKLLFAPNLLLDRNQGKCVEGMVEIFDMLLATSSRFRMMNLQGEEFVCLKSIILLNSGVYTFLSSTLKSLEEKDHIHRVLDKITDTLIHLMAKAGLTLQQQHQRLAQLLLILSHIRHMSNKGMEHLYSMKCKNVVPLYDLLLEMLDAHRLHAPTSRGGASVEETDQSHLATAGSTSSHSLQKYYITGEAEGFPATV

[7] = qHTS assay to identify small molecule antagonists of the estrogen receptor alpha (ER-alpha) signaling pathway using the BG1 cell line (AID 743080; calls by dose curve;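 further: BG1 cells stimulated with 17beta-estradiol alongside compound; nearly all actives have a fitted effect of over 25% in size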; further: potency means the concentration at half of the fitted maximal effect)
Procedure, shortened: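 After 5 days in phenol-red-free 10% charcoal-stripped FBS medium, BG1-Luc-4E2 cells were seeded, left 24 h at 37 C, co-treated with compounds and 17beta-estradiol for 21.5 h, then assayed for viability and luciferase.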

[8] = target: Estrogen receptor (Homo sapiens) (UniProt P03372); test: qHTS assay to identify small molecule antagonists of the estrogen receptor alpha (ER-alpha) signaling pathway (AID 743069; active means well fitted curve in the direction sought with a large enough effect in the signal ratio in the repeat runs, not every such curve was filed as active; inconclusive means weak or mixed curves, or effect the other way; inactive means no such curve, though single readings can be large or run the other way; the % refers to the signal ratio; further: potency means the concentration at half of the fitted maximal effect)
Procedure, shortened: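 Estradiol-stimulated ER-alpha-UAS-bla HEK293 cells, 18 hr compound exposure at 37C. LiveBLAzer B/G substrate, 2 hr RT, fluorescence read.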

[9] = target: Estrogen receptor (Homo sapiens) (UniProt P03372); test: qHTS assay to identify small molecule agonists of the estrogen receptor alpha (ER-alpha) signaling pathway using the BG1 cell line (AID 743079); further: nearly all actives have a fitted effect of over 20% in size; further: potency means the concentration at half of the fitted maximal effect

SMILES | Potency [1] | Potency [2] | Potency [3] | outcome [4] | Potency [5] | Potency (Aromatase (Homo sapiens)) | Potency [6] | Potency [7] | Potency [8] | Potency [9]
CC(=O)Nc1ccc(/C=N/NC(N)=S)cc1 | inactive | inactive | inactive | inactive | inactive | inactive |  |  |  | 
CCCCCCCCCC=O | inactive | inactive | inactive | inactive | inactive | inactive | inactive | inactive |  | 
COC(=O)CSc1cc(N=c2sc(=O)n3n2CCCC3)c(F)cc1Cl | inactive | inactive | inactive | inactive | inactive | inactive |  |  |  | 
O=C1c2cccc(O)c2C(=O)c2c(O)cc(CO)cc21 | inactive | inactive | inactive | inactive | inactive | inactive | inactive |  |  | 
CC(C)=CCCC(C)CC=O (stereo unspecified) | inactive | inactive | inactive | inactive | inactive |  |  |  |  | 
COc1ccccc1OC(=O)Oc1ccccc1OC | inactive | inactive | inactive | inactive | inactive | inactive |  |  |  | 
Nc1nc(N)c(-c2ccccc2)s1 | inactive | inactive | inactive | inactive | inactive | inactive |  |  |  | 
C[C@@H](C1=C(CCN(C)C)Cc2ccccc21)c1ccccn1 | 29.8 µM (active) | 26.6 µM (active) | inactive | inactive | inactive |  |  |  |  | 
O=C(O)c1cccc(N(Cc2cccnc2)c2ccc(OC(F)F)c(OC(F)F)c2)c1 | inactive | inactive | inactive | inactive | inactive |  |  |  |  | 
CCCC[C@H]1CN(CC2CCOCC2)C(=O)OC12CCN(C1(C)CCN(C(=O)c3c(C)ncnc3C)CC1)CC2 | inactive | inactive | inactive | inactive | inactive | inactive |  |  |  | 
Cc1ccccn1 | inactive | inactive | inactive | inactive | inactive | inactive |  |  |  | 
CCCCC(CC)(CO)CO | inactive | inactive | inactive | inactive | inactive | inactive |  |  |  | 
N#Cc1c(F)cccc1F | inactive | inactive | inactive | inactive | inactive | inactive |  |  |  | 
O=C(O)C(c1ccc(Cl)cc1)c1ccc(Cl)cc1 | inactive | inactive | inactive | inactive | inactive |  | inactive | inactive |  | 
CCN(CC)C(C)=O | inactive | inactive | inactive | inactive | inactive | inactive |  |  |  | 
CC1(C)[C@H]2CC[C@]1(C)[C@H](O)C2 | inactive | inactive | inactive | inactive | inactive | inactive |  |  |  | 
CC(C)c1ccccc1C(C)C | 54.5 µM (active) | 61.2 µM (active) | inactive | inactive | inactive | inactive |  |  |  | 
CC[C@]12CCCN3CCc4c(n(c5ccccc45)C(=O)C1)[C@@H]32 | 8.04 µM (active) | 7.17 µM (active) | inactive | inactive | inactive | 11.4 µM (active) |  |  |  | 
O=C(/C=C/c1ccc(O)c(O)c1)O[C@@H]1C[C@](O)(C(=O)O)C[C@@H](O)[C@H]1O | inactive | inactive | inactive | inactive | inactive |  |  |  |  | 
CC(=O)[C@@]1(O)CC[C@H]2[C@@H]3C[C@H](C)C4=CC(=O)CC[C@]4(C)[C@H]3CC[C@@]21C | inactive | 11.9 µM (active) | inactive | inactive | inactive | inactive | inactive |  |  | 
Cn1c(N)nc2nc[nH]c2c1=O | inactive | inactive | inactive | inactive | inactive | inactive |  |  |  | 
CC(C)c1cccc(C(C)C)c1NC(=O)NS(=O)(=O)c1cc(C(C)(C)O)co1 | inactive | inactive | inactive | inactive | inactive |  |  |  |  | 

SMILES | Potency [1] | Potency [2] | Potency [3] | outcome [4] | Potency [5] | Potency (Aromatase (Homo sapiens)) | Potency [6] | Potency [7] | Potency [8] | Potency [9]
NCc1ccccc1 | inactive | inactive | inactive | inactive | inactive |  |  |  |  | 
Cc1ccc(C)o1 | inactive | inactive | inactive | inactive | inactive | inactive |  |  |  | 
Cc1ccc(O)c([C@H](CCN(C(C)C)C(C)C)c2ccccc2)c1 | 11.9 µM (active) | 26.6 µM (active) | inactive | inactive | inactive | inactive |  |  |  | 
CCCCCC/C=C/C=O | inactive | inactive | inactive | inactive | inactive | inactive |  |  |  | 
C[Si](C)O[Si](C)(C)O[Si](C)(C)O[Si](C)C | inactive | inactive |  | inactive | inactive | inactive | inactive | inactive | inactive | inactive
CN1CCC(=C2c3ccccc3C=Cc3ccccc32)CC1 | 15 µM (active) | 16.8 µM (active) | inactive |  | inactive | inactive | inactive |  |  | inactive
CN1CCC(=C2c3ccccc3CCc3sccc32)CC1 | 21.1 µM (active) | 26.6 µM (active) |  | inactive | inactive | inactive | inactive | inactive | inactive | 
OCCC1CCCCN1 (stereo unspecified) | inactive | inactive |  | inactive | inactive | inactive | inactive | inactive | inactive | inactive
C=CC(=O)OCC(C)OCC(C)OCC(C)OC(=O)C=C (stereo unspecified) | 38.6 µM (active) | 24.3 µM (active) |  | inactive | inactive | 43.3 µM (active) | 61.7 µM [activator] (active) |  |  | 
O=C(O)Cc1sc(-c2ccccc2)nc1-c1ccc(Cl)cc1 | inactive |  | inactive | inactive | inactive | inactive | inactive | inactive |  | inactive
Cc1ccc(C(C)c2ccc(C)c(C)c2)cc1C | inactive |  | inactive | inactive | inactive | inactive | inactive | inactive | inactive | inactive
CC(C)(C)c1ccc(OCC2CO2)cc1 (stereo unspecified) | inactive |  | inactive | inactive | inactive | inactive | inactive |  | inactive | 39.4 µM (active)
CN(C)CC/C=C1\c2ccccc2COc2ccccc21 | 13.3 µM (active) | 23.7 µM (active) |  | inactive | inactive | inactive |  |  |  | 
NC(=S)N/N=C/c1cccnc1 | inactive | inactive | inactive | inactive | inactive | inactive |  |  |  | 
CCC(=O)OC(C)(C)C1CC=C(C)CC1 (stereo unspecified) | inactive | inactive | inactive |  | inactive | inactive | inactive | inactive |  | 
CCCCCOC(=O)c1ccc(O)cc1 | inactive |  | inactive | inactive | inactive |  | 55.6 µM [inconclusive] (active) |  | 62.4 µM [inconclusive] (active) | 17.4 µM (active)
CCCCCCCCCCCCCCCCCBr | inactive | inactive | inactive | inactive | inactive | inactive |  |  |  | 
CC(C(=O)O)c1ccc(C(=O)c2ccccc2)s1 (stereo unspecified) | inactive | inactive |  | inactive | inactive | inactive | inactive |  | inactive | 
CN1CCN(C2=Nc3cc(Cl)ccc3Nc3ccccc32)CC1 | 13.3 µM (active) | 23.7 µM (active) |  | inactive | inactive | inactive | inactive |  |  | 
CCOC(=O)[C@H](CCc1ccccc1)N[C@H]1CCc2ccccc2N(CC(=O)O)C1=O | 5.31 µM (active) | 8.41 µM (active) |  | inactive | inactive | 15 µM (active) |  |  |  | 
CCCCCOC(=O)COc1cc(N2C(=O)C3=C(CCCC3)C2=O)c(F)cc1Cl | inactive |  | inactive | inactive | inactive | inactive | inactive |  | inactive | inactive
O=C(CCN1CCN2CCCC2C1)N1c2ccccc2Sc2ccc(Cl)cc21 (stereo unspecified) | 21.1 µM (active) | 18.8 µM (active) |  | inactive |  | inactive | inactive | inactive | inactive | inactive

SMILES | Potency [1] | Potency [2] | Potency [3] | outcome [4] | Potency [5] | Potency (Aromatase (Homo sapiens)) | Potency [6] | Potency [7] | Potency [8] | Potency [9]
CCCCCc1ccc(N)cc1 | inactive | inactive | inactive |  | inactive |  | inactive |  |  | inactive
O=C=NC1CCC(CC2CCC(N=C=O)CC2)CC1 (stereo unspecified) | inactive | inactive | inactive | inactive |  | inactive |  |  |  | 
CCCCCCCCCCCCCCCC(=O)OC/C=C(C)/C=C/C=C(C)/C=C/C1=C(C)CCCC1(C)C | inactive | inactive | inactive | inactive | inactive | inactive |  |  |  | 
CCc1nn(C2CCCCC2)c2cc(C3(C#N)CCC(C(=O)O)CC3)ccc12 (stereo unspecified) | 34.4 µM (active) | 61.1 µM (active) |  | inactive | inactive | 38.6 µM (active) |  | inactive | 13.8 µM [inconclusive] (active) | inactive
CCCCOC(=O)/C=C\C(=O)OCCCC | inactive |  | inactive | inactive | inactive | inactive | inactive |  | inactive | inactive
CCCCOC(=O)c1ccccc1C(=O)OCC(CC)CCCC (stereo unspecified) | inactive | inactive | inactive |  | inactive | inactive | inactive | inactive |  | inactive
CCCCOc1cc(C(=O)OCCN(CC)CC)ccc1N | inactive |  | inactive | inactive | inactive | inactive | inactive |  | inactive | inactive
CC(O)C1CCCCC1 (stereo unspecified) | inactive | inactive | inactive |  | inactive | inactive |  |  |  | 
CCN(CC)CCNC(C(=O)OCCC(C)C)c1ccccc1 (stereo unspecified) | inactive |  | inactive | inactive | inactive | inactive | inactive | inactive | inactive | inactive
Cc1c(Cn2ccnc2)c2ccccc2n1CCC(=O)O | inactive | inactive | inactive |  | inactive | inactive |  |  |  | 
CCCCc1cc2ccccc2c(OCCN(C)C)n1 | 8.04 µM (active) | 9.02 µM (active) | inactive | inactive |  | inactive |  |  |  | 
Cc1cccc(Oc2ccccc2)c1 | inactive |  | inactive | inactive | inactive |  | inactive | inactive | inactive | inactive
CCOc1nc2cccc(C(=O)O)c2n1Cc1ccc(-c2ccccc2-c2nn[nH]n2)cc1 | 29.8 µM (active) | 29.8 µM (active) |  | inactive | inactive | inactive | inactive | 2.66 µM (active) | 0.425 µM [inconclusive] (active) | 0.0376 µM (active)
CCCCCC(CO)CCC (stereo unspecified) | inactive | inactive | inactive | inactive |  | inactive |  |  |  | 
NC(N)=NN=C(/C=C/c1ccc([N+](=O)[O-])o1)/C=C/c1ccc([N+](=O)[O-])o1 | 1.68 µM (active) | 1.5 µM (active) |  | inactive | 23.7 µM (active) | 7.5 µM (active) | 4.77 µM [activator] (active) |  |  | 
Cn1sccc1=O | 30.6 µM (active) | 30.6 µM (active) |  | inactive | inactive | inactive | inactive | inactive | inactive | 
CCCCOc1ccc(CC(=O)NO)cc1 | inactive | inactive | inactive |  | inactive | inactive |  |  |  | 
S=C(S)NCCNC(=S)S | inactive | inactive | inactive |  | inactive | inactive |  |  |  | 
O=C(O)[C@@H]1[C@H]2C[C@H]3c4[nH]c5ccccc5c4CCN3C[C@@H]2CC[C@@H]1O | inactive |  | inactive | inactive | inactive | inactive | inactive |  | inactive | inactive
Cc1cccc(OCCOc2cccc(C)c2)c1 | inactive |  |  | inactive | inactive | inactive | inactive |  | inactive | 
Cl/C(=C\n1cncn1)c1ccc(Cl)cc1Cl | inactive |  | inactive | inactive | inactive |  |  |  |  | 
